Measurements from PubChem BioAssay AID2551 (National Center for Advancing Translational Sciences (NCATS), 2010).
Out of some 310,000 compounds screened, about 17,000 (5.5%) were called active. About 11% were inconclusive and are not listed. Many of the other results were omitted from the sample, so actives are more common in it than they were. Unmarked numbers belong to inactive results. The call rests on the fitted dose curve; in most records, active means well fitted inhibition curve with a large enough effect; inconclusive means small, poorly fitted or top-dose-only effect, or effect the other way; inactive means no such curve, though single readings can be large or run the other way.

Each compound was assayed against Nuclear receptor ROR-gamma (Mus musculus) (UniProt P51450) (assay: qHTS for inhibitors of ROR gamma transcriptional activity). Details: Drosophila S2 Gal4-RORgamma UAS-luciferase reporter, 20 h; series mostly up to 53.6 µM; activity change, negative = inhibition: at the top concentration.
Summary of the method: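 ROR gamma transcriptional activity was tracked as Gal4-UAS luciferase output in stably transfected Drosophila Schneider cells, with compound added 1 hr before 700 uM copper sulfate induction and a 20 hr ambient-temperature incubation.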
Further: nearly all actives have a fitted effect of over 60% in size.
On the % scale 0 is the no-effect control and ±100 the full control effect; potency means the concentration at half of the fitted maximal effect.

Nuclear receptor ROR-gamma (Mus musculus), sequence (P51450 whole entry, looked up, the tested form may be a part): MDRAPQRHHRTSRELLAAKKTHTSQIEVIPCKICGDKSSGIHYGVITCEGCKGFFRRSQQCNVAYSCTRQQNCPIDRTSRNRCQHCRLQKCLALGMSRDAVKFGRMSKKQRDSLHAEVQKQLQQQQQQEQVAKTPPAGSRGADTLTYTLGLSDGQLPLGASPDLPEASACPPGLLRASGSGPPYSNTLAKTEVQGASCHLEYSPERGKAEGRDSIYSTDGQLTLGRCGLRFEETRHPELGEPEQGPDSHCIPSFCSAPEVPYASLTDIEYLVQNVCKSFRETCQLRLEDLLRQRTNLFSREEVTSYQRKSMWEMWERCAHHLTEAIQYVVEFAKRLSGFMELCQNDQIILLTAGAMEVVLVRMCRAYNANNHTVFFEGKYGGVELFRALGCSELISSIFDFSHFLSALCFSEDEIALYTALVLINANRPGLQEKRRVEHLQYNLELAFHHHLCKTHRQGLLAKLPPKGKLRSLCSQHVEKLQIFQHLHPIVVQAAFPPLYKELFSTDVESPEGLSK

Row | SMILES | activity change, negative = inhibition [%] | Potency
1 | CC1(C)c2[nH]c3ccccc3c2C[C@H]2C(=O)N(N)CC(=O)N21 | 6.7 | 
2 | O=C(COC(=O)/C=C/c1cccs1)NC1CCCCC1 | 21.6 | 
3 | COc1ccc(C2=NN(c3nc4ccccc4s3)C(=O)C2)cc1 |  | 5.62 µM (active)
4 | O=C(NC(=S)Nc1ccc(S(=O)(=O)Nc2ncccn2)cc1)c1cccc(Br)c1 | -21.7 | 
5 | COc1cccc(C2CC(c3cccs3)=NN2C(=O)CSC2=NCCS2)c1OC (stereo not given) | -21.1 | 
6 | CCS(=O)(=O)c1cc([N+](=O)[O-])c(Sc2ccccc2N)s1 |  | 7.94 µM (active)
7 | O=C(CN1C(=O)/C(=C\c2ccccc2F)SC1=S)Nc1nc2ccccc2s1 |  | 11.2 µM (active)
8 | COc1ccccc1NC(=O)c1cc(N2C(=O)C3C4CCC(C4)C3C2=O)ccc1Cl (stereo not given) | -0.842 | 
9 | Cc1cc(C)n(-c2ccc(NC(=O)C3CCCCN3C(=O)c3cccs3)cc2)n1 (stereo not given) | -11.8 | 
10 | COc1ccc(CCC(C)N2CCc3ccccc3C2)cc1 (stereo not given) | 9.94 | 
11 | CCOC(=O)Nc1sc(C(=O)N(C)C)c(C)c1C(=O)OCC | 18.3 | 
12 | O=C(Nc1ccccc1N1CCN(C(=O)c2ccccc2)CC1)c1ccco1 | 18 | 
13 | O=C(O)c1ccccc1CSc1nc2ccccc2s1 | -0.569 | 
14 | CC(C)(C)OC(=O)CNC(=O)c1[nH]cnc1C(=O)N[C@@H](Cc1ccccc1)C(=O)OCc1ccccc1 | 20 | 
15 | CCOC(=O)c1ccc(NC(=S)Nc2cc(C)cc(C)n2)cc1 |  | 2 µM (active)
16 | COc1ccc2[nH]cc(/C=C(/C#N)S(=O)(=O)c3ccccc3)c2c1 |  | 7.08 µM (active)
17 | COc1ccc(-c2nnc3n2CCCCC3)cc1 | -7.74 | 
18 | Cc1ccc(CCNC(=O)c2ccc3nc4ccccc4c(=O)n3c2)cc1 | 2.06 | 
19 | CCNCc1cc2cc(C)ccc2[nH]c1=O | -37.6 | 
20 | Cc1ccc(C2CCN(C(=S)Nc3cccc(Cl)c3)C2)cc1 (stereo not given) |  | 10 µM (active)
21 | O=C1C=C(c2ccc(Cl)cc2)C(=O)N1Nc1ccccc1 |  | 7.08 µM (active)
22 | Cc1ccc(CNC(=O)Cn2cnc(S(=O)(=O)N3CCCCC3)c2)o1 | -12.9 | 
23 | Cc1ccc(Cn2c(NC(=O)c3ccco3)nc3ccccc32)cc1 |  | 0.282 µM (active)
24 | CCCCn1c(CN2CCN(CCO)CC2)nc2ccccc21 | -0.635 | 
25 | COCCN1CCn2c(nc3cc(NS(C)(=O)=O)ccc32)C1 | 9.64 | 
26 | CCc1cccc(CC)c1NC(=S)NCc1ccc2[nH]c(C)cc2c1 |  | 2.51 µM (active)
27 | COc1cccc(N2CCN(c3ccc4nnc(CCC(=O)N5CCN(C)CC5)n4n3)CC2)c1 |  | inactive
28 | O=C(CN(C(=O)c1csnn1)c1ccc(Br)cc1)NC1CCCC1 | -23.7 | 

Row | SMILES | activity change, negative = inhibition [%] | Potency
29 | O=C(NC1CCCC1)C(=O)c1c[nH]c2ccccc12 | -36.6 | 
30 | CCn1cc(/C=C(\NC(=O)c2ccc(C)cc2)C(=O)NCCN2CCOCC2)c2ccccc21 | 6.77 | 
31 | CC1CCN(CCCn2c(SCC(=O)NC3CCCC3)nc3ccccc3c2=O)CC1 | -15.6 | 
32 | C=CCSc1nc2c(c(=O)[nH]c(=O)n2C)n1Cc1ccccc1 | 29.8 | 
33 | CC(C)CCN(C(=O)c1csnn1)C(C(=O)NC1CCCC1)c1ccccc1 (stereo not given) | -6.52 | 
34 | CCCCC(CC(C)O)c1n[nH]c(=S)n1-c1ccccc1 (stereo not given) | 2.91 | 
35 | CC(C)(c1ccccc1)c1ccc(OCCN2CCCC2)cc1 | -9.7 | 
36 | NC(=O)C1CC(=O)N(c2ccc(OCC(=O)NCc3ccccc3)cc2)C1 (stereo not given) | -32.6 | 
37 | COc1ccc(-n2c(C)cc(C(=O)CSc3nnc(-c4cccs4)o3)c2C)cc1 | -33.4 | 
38 | O=C(NC(=S)Nc1cccc2c(O)cccc12)c1cccc(Br)c1 |  | 11.2 µM (active)
39 | O=C(NCc1ccccc1)C(c1ccco1)N(C(=O)c1csnn1)c1ccccc1F (stereo not given) | 1.19 | 
40 | O=C(Nc1ccccc1N1CCCC1)c1ccc2ccccc2c1 | 7 | 
41 | CCOC(=O)CSc1nc2ccc(C)cc2n2cnnc12 | -16.2 | 
42 | O=C(/C=C/c1ccc(Cl)cc1)NCCCn1ccnc1 | -4.51 | 
43 | COC(=O)C1=C(C)OC(N)=C(C#N)C1c1cc(OC)ccc1OC (stereo not given) | -29.4 | 
44 | c1cncc(-c2nc(N3CCNCC3)c3ccccc3n2)c1 | 14.8 | 
45 | COc1cc(SC#N)ccc1N=Cc1c(C)[nH]n(-c2ccc(C)cc2)c1=O |  | 6.31 µM (active)
46 | COc1cc(/C=N/Nc2nc3ccccc3s2)ccc1O | -23 | 
47 | COc1ccc(C2=NOC3(CC(=O)N(c4ccc(C)cc4)C3=O)C2)cc1 (stereo not given) | 3.77 | 
48 | COc1ccc(N(CC(=O)NCc2ccc(F)cc2)C(=O)CCC(=O)Nc2nccs2)cc1 | -29.3 | 
49 | Cc1ccc(-n2ncc3c2CC(C)(C)CC3NC(=O)CCc2cnn(C)c2)cc1 (stereo not given) | -2.94 | 
50 | CCOC(=O)N1CCN(C(=O)C(=O)Nc2sc3c(c2C#N)CC(C)(C)OC3)CC1 | 9.29 | 
51 | Cc1cc(NC(=O)CCC2COc3ccccc3O2)no1 (stereo not given) | 39.4 | 
52 | Fc1ccccc1/C=C1\CCCC2=C1Nc1ncnn1C2c1ccccc1F (stereo not given) |  | 2.82 µM (active)
53 | Cc1ccc(S(=O)(=O)NNC(=O)Nc2cccc3ccccc23)cc1 | 2.09 | 
54 | CNC(=O)[C@]1(C(F)(F)F)C[C@H](CCc2ccccc2)CCCO1 | 42.9 | 
55 | Cn1nnc(NC(=O)CSc2ncn[nH]2)n1 | 24.3 | 
